Consider 105 compounds from PubChem BioAssay AID504834 (National Center for Advancing Translational Sciences (NCATS), 2011).

Hit rate of the full screen: of about 320,000 compounds, about 22,000 (6.9%) were called active. A call without a number means that no potency is given here. Inconclusive results (about 27%) are left out. The sample holds actives, similar compounds and a random draw of the others, so the mix is not that of the screen. Values without a mark were called inactive. Calls follow the shape of the dose curve; as a rule, active = well fitted inhibition curve with a large enough effect; inconclusive = small, poorly fitted or top-dose-only effect, or another doubt; inactive = no such curve, though single readings can be large or run the other way.
Potency is read from the fitted curve at half-maximal effect.

The nature of the assay: Primary qHTS for delayed death inhibitors of the malarial parasite plastid, 96 hour incubation. To be noted: P. falciparum luciferase reporter growth; series mostly up to 28.7 µM. The procedure, abridged: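 Plates of compound plus infected erythrocytes (2% hematocrit, 0.05% parasitemia final) incubate 96 hours, 37 C, 5% CO2. Detection reagent added; reduced luminescence from the parasites' luciferase reporter flags inhibition.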
Take `Cc1csc(NC(=O)CSc2nc(=O)n(CCCN(C)C)c3c2CCC3)n1`: the Potency entry is “inactive”.
Regarding `CCCCC1(C(=O)OCC)NC(c2ccc(O)cc2)C2C(=O)N(c3ccccc3)C(=O)C21` (stereo not given), the Potency result was “inactive”.
On to `COc1cc(/C=N/Nc2nc3ccccc3s2)ccc1O`, for which the Potency entry is “inactive”.
As to `O=C(O)C1CCCN1C1=NS(=O)(=O)c2ccccc21` (stereo not given), the Potency entry was “inactive”.
In the case of `CC(C)N1C(=O)C2C(C(=O)NC3CCCCC3)C3C=CC2(O3)C1C(=O)NC1CCCC1` (stereo not given), the activity change, negative = inhibition was -1.06% [at 5.75 µM].
For the compound `CCNC(=O)c1cccc(NC(=O)C2CC(=O)N(CCc3ccccc3)C2)c1` (stereo not given), the Potency result is “inactive”.
Still for that read-out and setting: for `O=C(Cc1ccccc1F)NC1CCSc2ccccc21` (stereo not given) the value was “inactive”; for `Cc1cc(C(=O)CSc2nc(N)cc(=O)[nH]2)c(C)n1Cc1ccco1`, “inactive”.
Consider `O=C(COc1cccc2c1CCNC2=O)NC1CCCCC1`, for which the Potency entry is “inactive”.
On to `CC(C)C[C@H](NC(=O)C1CC(=O)N(c2ccc3c(c2)OCCO3)C1)C(=O)NC1CCCC1` (stereo not given in full), for which the Potency entry is “inactive”.
As to `COc1ccc(S(=O)(=O)N2CCC(C(=O)NCc3ccco3)CC2)cc1C`, the Potency was 5.22 µM (active).
On to `Cc1cccc(N(C)C(=O)c2cc(S(=O)(=O)N3CCCCC3)c[nH]2)c1`, for which the Potency result was “inactive”.
Consider `CC(C)CCN1CCC(C)(NC(=O)c2ccccc2)C1=O` (stereo not given), for which the Potency entry was “inactive”.
Same read-out and setting: next, `Cc1ccsc1C(=O)NC1CCCCC1C` (stereo not given): “inactive”; `Cc1cc(=O)oc2cc(NC(=O)C(C)Oc3ccccc3)ccc12` (stereo not given): “inactive”; `CN1CCC(CN)(N2CCN(c3ccccc3)CC2)CC1`: 11.7 µM (active).
The same measure, in the same setting: for `Cc1cccc(CN2CCC(CNC(=O)Nc3ccc(F)c(Cl)c3)CC2)c1` the value was “inactive”; for `COC(=O)c1cc2c(N)c(C(=O)c3ccc(Cl)cc3)sc2nc1C(OC)OC`, “inactive”; for `COc1cc(C2/C(=C(\O)c3ccc4c(c3)CC(C)O4)C(=O)C(=O)N2c2nnc(C)s2)cc(OC)c1OC` (stereo not given), “inactive”.
The same measure, in the same setting: for `CC(=C/c1ccccc1)/C=N/NC(=O)c1cc(C)oc1C` the value was 9.28 µM (active); for `CCCC(C)C(=O)NCc1ccncc1` (stereo not given), “inactive”.
As to `CCSc1nc2c(c(=O)[nH]1)C(c1cccnc1)C(C(=O)OC(C)C)=C(C)N2` (stereo not given), the Potency was 1.31 µM (active).
For the compound `N#CCC(=O)Nc1ccc(C(=O)OCC(=O)Nc2sc3c(c2C#N)CCCC3)cc1`, the Potency result was “inactive”.
Turning to `COc1ccc(CN2CCN(C(=O)c3cc(C4CC4)nn3-c3ccccc3)CC2)cc1F`, the Potency was 11.7 µM (active).
With `Cc1[nH]c2ccccc2c1C(=O)CN1CC(C)CC(C)C1` (stereo not given), the Potency result is “inactive”.
As for `CC1(C)CC(=O)C(CC(=O)N2CCC(Cc3ccccc3)CC2)C(=O)C1`, the Potency result was “inactive”.
Take `O=C(O)/C=C/c1cn(Cc2ccccc2)nc1-c1cccs1`: the Potency entry was “inactive”.
Same read-out and setting: next, `CCOc1ccc(N(CC(=O)NCCOc2ccccc2OC)S(=O)(=O)c2ccccc2)cc1`: “inactive”; `Cc1ccc(S(=O)(=O)N(C)CC(=O)NCC(c2ccc(F)cc2)N2CCOCC2)cc1` (stereo not given): 10.4 µM (active).
As to `O=C(Nc1cccc2c1N(C(=O)c1ccco1)CCC2)c1ccco1`, the Potency result was “inactive”.
In the case of `COc1ccc(NS(=O)(=O)c2ccc(F)cc2F)cn1`, the Potency entry is “inactive”.
As to `COc1ccc(Cc2nnc(SCC(=O)Nc3ccc(C)c(Cl)c3)[nH]c2=O)cc1`, the Potency entry was “inactive”.
As for `COc1ccc(S(=O)(=O)N2CCN(C(C)C(=O)Nc3ccc(C(C)C)cc3)CC2)cc1` (stereo not given), the Potency entry is “inactive”.
On to `CC1(c2ccc3ccccc3c2)NC(=O)N(CC(N)=O)C1=O` (stereo not given), for which the Potency entry is “inactive”.
As for `CN(CC(=O)Nc1ccc(Cl)cc1)C(=O)c1ccc(COc2ccccc2)cc1`, the Potency result is “inactive”.
In the case of `COc1ccccc1NC(=O)C(C)OC(=O)CC1CCCC1` (stereo not given), the Potency result was “inactive”.
Consider `COc1ccc(-c2nnc(SCC(=O)Nc3cccnc3Cl)n2C)cc1`, for which the Potency entry is “inactive”.
In the case of `Cc1nn(CCCC(=O)NCc2ccccc2Cl)c(=O)c2nccn12`, the Potency is 1.04 µM (active).
For `O=C(N/C(=C/c1ccc(Cl)cc1)C(=O)N1CCCCC1)c1ccco1`, the Potency entry is “inactive”.
Turning to `Cc1ccc(S(=O)(=O)N2CCN(C(=O)c3ccc(-n4cncn4)c([N+](=O)[O-])c3)CC2)cc1`, the Potency entry is “inactive”.
Turning to `CCOC(=O)Cc1csc(NC(=O)Nc2ccccc2)n1`, the Potency entry is “inactive”.
Take `CCOC(=O)C1(S(=O)(=O)c2ccc(Cl)cc2)CCN(Cc2ccccc2)CC1`: the Potency was 2.94 µM (active).
Take `Cc1ccc(-c2c[n+](CC(=O)Nc3ccccc3)c3n2CCC3)cc1`: the Potency is 3.7 µM (active).
As to `CN(C(=O)COC(=O)CCCc1c[nH]c2ccccc12)c1c(N)n(Cc2ccccc2)c(=O)[nH]c1=O`, the Potency entry was “inactive”.
On the same count and under the same terms, next, `O=C(O)/C=C/c1cn(-c2ccccc2)nc1-c1cccs1`: “inactive”; `COc1cc2c(cc1OC)CN(C(=O)c1ccc(S(=O)(=O)N3CCCCCC3)cc1)CC2`: 0.465 µM (active); `CCC(C)N1CC(=O)N2Cc3[nH]c4ccccc4c3C[C@H]2C1=O` (stereo not given in full): “inactive”.
Turning to `Cc1c(C(=O)Nc2ccccn2)oc2ccc(Br)cc12`, the Potency result is “inactive”.
As to `CCOC(=O)CSc1nnc(-c2ccco2)n1C`, the Potency entry was “inactive”.
For `COc1ccc(NC(=O)CN(C)C(=O)CC2CCCCC2)cc1`, the Potency result was “inactive”.
`COc1ccccc1N1CCN(C(=O)C2Cc3ccccc3CN2C(=O)c2ccco2)CC1` (stereo not given): the Potency result is “inactive”.
For `O=C(/C=C/c1ccccc1Cl)Nc1ccc(S(=O)(=O)Nc2ncccn2)cc1`, the Potency entry is “inactive”.
On the same count and under the same terms, next, `Cc1cc(=O)oc2cc(OC(C)C(=O)Nc3ccc(N4CCOCC4)cc3)ccc12` (stereo not given): “inactive”; `Cc1ccc(NC(=O)[C@H](Cc2ccccc2)NC(=O)C2CCNCC2)cc1`: “inactive”.
`COc1ccc(CNC(=O)c2ccc3oc(C(C)C)nc3c2)cc1`: the Potency entry was “inactive”.
`Cc1nc(C(=O)NCc2ccccc2)sc1C1(C)CC(c2cccnc2)=NO1` (stereo not given): the Potency result is “inactive”.
For `CN(c1ccccc1)S(=O)(=O)c1ccc(C(=O)NCCc2ccccc2)cc1`, the Potency entry is “inactive”.
`O=C(O)c1ccc(/C=C2\SC(=S)N(NC(=O)c3ccc(Br)cc3)C2=O)cc1`: the Potency entry is “inactive”.
Consider `Cc1ccc(-c2csc(N3CCN(c4cc5c(cc4Cl)nc(-c4ccncc4)n5CCOCCO)CC3)n2)cc1`, for which the Potency is 5.86 µM (active).
As to `CC(=O)c1ccc(S(=O)(=O)N2CCC3(CC2)OCCO3)cc1`, the Potency result is “inactive”.
Take `CCn1c(SCC(=O)NC2CC2)nnc1-c1ccncc1`: the Potency result is “inactive”.
Turning to `O=C(COC(=O)c1cc(S(=O)(=O)N2CCOCC2)ccc1Cl)NCCc1ccccc1`, the Potency result is “inactive”.
For the compound `CC(C)(CNC(=O)CNC(=O)C1CCCCC1)N1CCOCC1`, the Potency entry is “inactive”.
Same read-out and setting: next, `C=CCN(C(=O)Cn1ncc2c1-c1cc(C)ccc1OC2)c1ccccc1`: 9.28 µM (active); `CN(CCC(=O)Nc1cc(S(=O)(=O)N(C)C)ccc1Cl)CC(=O)Nc1ccc(F)cc1`: “inactive”; `O=S(=O)(NC1CCCCC1N1CCCCC1)c1ccc(Cl)cc1` (stereo not given): “inactive”.
Take `O=C(NC(=S)Nc1ccc(S(=O)(=O)Nc2ncccn2)cc1)c1cccc(Br)c1`: the Potency entry is “inactive”.
Take `Cc1cccc(Cn2cnc3c(N)c(C)c(C)cc32)c1`: the Potency is 10.4 µM (active).
Same read-out and setting: for `COc1ccccc1/C=C/C(=O)NC(=S)N1CCOCC1` the value was “inactive”.
On to `CC(=O)N(CCCN(C)C)c1nc2ccc(C)cc2s1`, for which the Potency result is “inactive”.
`COC(=O)c1cccc(C(=O)N2CCCC(Nc3ccc4c(c3)OCCO4)C2)c1` (stereo not given): the Potency result is “inactive”.
For `C/C=N/N(c1ccccc1)c1ccccc1`, the Potency entry is “inactive”.
Consider `CCOC(=O)C1=C(N)N(c2ccc(C)cc2)C2=C(C(=O)CCC2)C1c1cccs1` (stereo not given), for which the Potency was 3.7 µM (active).
Regarding `CC(c1ccccn1)N(C)C(=O)c1ccc2nc(Cc3cccc(Cl)c3)oc2c1` (stereo not given), the Potency result was “inactive”.
As for `CC(C)(C)c1ccc(C(CC(=O)O)NS(=O)(=O)Cc2ccccc2)cc1` (stereo not given), the Potency entry is “inactive”.
As to `Oc1ccc(CN2CCN(c3ncccn3)CC2)cc1`, the Potency entry was “inactive”.
On the same count and under the same terms, next, `O=C1CCC(=O)N(O)CCCCCNC(=O)CCC(=O)N(O)CCCCCNC(=O)CCC(=O)N(O)CCCCCN1`: 10.4 µM (active); `Cc1ccc(OCC(=O)c2cc(C)n(Cc3ccco3)c2C)c([N+](=O)[O-])n1`: “inactive”; `COc1ccc(CNC(=O)Cc2ccc(-c3ccccc3)cc2)cc1OC`: “inactive”.
For the compound `CC1CN(C(=S)Nc2cccc(F)c2)CC(C)O1` (stereo not given), the Potency entry is “inactive”.
Turning to `N/C(=N\OC(=O)COc1ccc([N+](=O)[O-])cc1)c1ccc(Br)cc1`, the Potency result was “inactive”.
Consider `O=c1cc(-c2ccccc2)nc(N2CCCCC2)[nH]1`, for which the Potency result is “inactive”.
For the compound `COc1ccc(SCCN2CCN(CC(C)C)CCC2=O)cc1`, the Potency entry is “inactive”.
For the compound `CCOc1cc(C)ccc1OCc1nnc(SCC(=O)Nc2cccc(C(=O)O)c2)n1-c1ccccc1`, the Potency result is “inactive”.
`COc1ccc(C2/C=C\CN(S(=O)(=O)c3cccs3)CC(=O)N2Cc2ccc(F)cc2)cc1` (stereo not given): the Potency is 10.4 µM (active).
Same read-out and setting: next, `Cc1cc(C(=O)OCC(=O)Nc2ccccc2Cl)c(C)o1`: “inactive”.
Take `CCC1(C)Cc2c(sc3[nH]c(=S)n(Cc4ccccc4)c(=O)c23)CO1` (stereo not given): the Potency result is “inactive”.
On the same count and under the same terms, for `Cc1ccc(SCCSc2ncccn2)cc1` the value was “inactive”.
The same measure, in the same setting: for `O=C(/C=C/Nc1ccccc1OC(F)(F)F)C(F)(F)F` the value was “inactive”; for `O=C1CCN(Cc2ccc([N+](=O)[O-])cc2)CCN1[C@H](CO)Cc1ccccc1`, “inactive”.
Turning to `COc1ccc(C2CC(c3ccccc3)=NN2C(=O)COC(=O)COc2ccccc2)cc1` (stereo not given), the Potency entry is “inactive”.
Regarding `O=C(NC1C2CC3CC(C2)CC1C3)c1ccc(N2CCNCC2)c([N+](=O)[O-])c1` (stereo not given), the Potency entry was “inactive”.
Still for that read-out and setting: next, `COCCN1CCN(C(=O)c2cc(COc3ccc(F)cc3Cl)on2)CC1`: “inactive”; `Cc1nc(/N=C(\N)NC(=O)NC2CCCCC2)nc2ccccc12`: 3.29 µM (active); `CCOC(=O)N1CCN(C(=O)c2ccc(S(=O)(=O)Nc3cccc(C(F)(F)F)c3)cc2)CC1`: “inactive”.
Still for that read-out and setting: next, `CC(Oc1ccccc1[N+](=O)[O-])C(=O)N/N=C/c1ccoc1` (stereo not given): “inactive”; `NC(=O)C1CCN(C(=O)c2cn(-c3ccccc3)nc2-c2cccnc2)CC1`: “inactive”.
Regarding `O=C1C=C(c2cccc(Br)c2)C[C@@H](c2ccc(F)cc2)C1`, the Potency was 2.33 µM (active).
As for `COc1ccccc1N1CCC(N2CCN(CC(C)(C)C)C(CCO)C2)CC1` (stereo not given), the Potency was 0.465 µM (active).
For the compound `Cc1cc(C)nc(N/N=C/c2ccc([N+](=O)[O-])o2)n1`, the Potency is 5.22 µM (active).
Take `c1ccc2c(c1)CSc1sccc1C2=C1CCNCC1`: the Potency is 10.4 µM (active).
Regarding `c1cc(-c2nn[nH]n2)ccc1CN1CCCCC1`, the Potency result was “inactive”.
With `Cc1nc2ccccc2cc1C(=O)N/N=C/c1ccc([N+](=O)[O-])cc1`, the Potency entry is “inactive”.
As for `Cc1c(S(=O)(=O)NC(C)c2ccccc2)c(=O)n(C)c(=O)n1C` (stereo not given), the Potency result is “inactive”.
As to `CC(=O)Oc1ccc(-c2cccc(C(=O)N3CCCCC3)c2)cc1`, the Potency result is “inactive”.
